Test results published in PubChem BioAssay AID2061324 (National Center for Advancing Translational Sciences (NCATS), 2025).
Records with an inconclusive call do not appear. Active and inactive are the calls of the source. Calls come from the whole dose curve; as a rule, active = well fitted inhibition curve with a large enough effect; inconclusive = small, poorly fitted or top-dose-only effect; inactive = flat fitted curve, though single readings scatter. Square brackets hold non-standard residues; d marks the D form. Peptide text beside a SMILES is read from it. Dolaproine = CO[C@@H]([C@@H]1CCCN1)[C@@H](C)C(=O)O; Dil = CC[C@H](C)[C@H](NC)[C@@H](CC(=O)O)OC; NMeV = CN[C@H](C(=O)O)C(C)C

Experiment: Identification of antibody-drug conjugate (ADC) payloads which are substrates of ATP-binding cassette drug efflux transporters: ABCG2-HEK293-pcDNA cell line
Settings: ABCG2-HEK293 transfected cells viability, CellTiter-Glo, 48 h
Excerpt: Antibody-drug conjugates (ADCs) feature an antibody recognizing a specific protein joined to a potent toxic payload. Numerous antibody-drug conjugates have received FDA approval; however, clinical resistance arises. Resistance mechanisms include decreased expression or mutation of the antibody target, impaired payload release, or increased expression of ATP-binding cassette (ABC) efflux transporters associated with multidrug resistance. We therefore sought to characterize the interaction of ABC multidrug transporters with ADC payloads. We performed a high-throughput screen with 27 common ADC payloads using cells lines expressing ABC transporters P-glycoprotein (P-gp, encoded by ABCB1) or ABCG2 (encoded by ABCG2). Confirmatory assays were also performed using cells transfected to express P-gp, ABCG2, or MRP1 (encoded by ABCC1). Several commonly used ADC payloads were substrates of P-gp, including calicheamicin gamma1, monomethyl auristatin E, DM1, and DM4. All the pyrrolobenzodiazepines tested - SJG136, SGD-1882, SG2057, and SG3199 - were substrates of P-gp, ABCG2, and MRP1. […] These findings highlight the risk of transporter-mediated resistance with certain ADC payloads and underscore the importance of selecting payloads that evade ABC transporter recognition in future ADC development.
HEK-293 cells were transfected with empty vector (pcDNA) or vector containing the human ABCB1 (MDR-19), ABCG2 (R-5), or ABCC1 gene (MRP1) and were maintained in EMEM with 2 mg/mL G418 added to maintain transporter expression. The HeLa derivative KB-3-1 and the P-gp overexpressing KB-8-5-11 subline were maintained in DMEM; KB-8-5-11 additionally received 100 ng/mL colchicine. H460 parental cells were obtained from the Division of Cancer Treatment and Diagnosis Tumor Repository, National Cancer Institute at Frederick, MD and were cultured in RPMI. The ABCG2 expressing subline H460 MX20 was generated by selecting H460 cells in 20 nM mitoxantrone. Media in all cases was supplemented with 10% FBS and 1% penicillin-streptomycin. We explored 27 common ADC payloads, in two orthogonal, paired cell line sets-a drug selected and transfected set for each transporter--to identify substrates of the ABC transporters P-gp and ABCG2. Compounds were sourced from Levena Biopharma (San Diego, CA), Selleck Chem (Houston, TX), ChemieTek (Indianapolis, IN), or Microsource Discovery Systems (Gaylordsville, CT). Screening was performed as previously described. Briefly, cells were plated at a density of 500 cells/well in 1536 well plates with compounds added using a 1536-head pin tool (Kalypsys, San Diego CA). Cells were incubated with cytotoxic drugs and processed with CellTiter Glo reagent (Promega, Madison, WI) to determine viability after 48 hours. P-gp substrates were identified by comparing compound activity between paired sets of low-expressing (sensitive) and over-expressing (resistant) cell lines.

| Compound | Potency |
| --- | --- |
| CCN[C@H]1CO[C@@H](O[C@H]2[C@H](O[C@H]3C#C/C=C\C#C[C@]4(O)CC(=O)C(NC(=O)OC)=C3/C4=C\CSSSC)O[C@H](C)[C@@H](NO[C@H]3C[C@H](O)[C@H](SC(=O)c4c(C)c(I)c(O[C@@H]5O[C@@H](C)[C@H](O)[C@@H](OC)[C@H]5O)c(OC)c4OC)[C@@H](C)O3)[C@@H]2O)C[C@@H]1OC | 1.1 nM (active) |
| CC[C@H](C)[C@@H]([C@H](N)CC(=O)N1CCC[C@H]1[C@H](OC)[C@@H](C)C(=O)N[C@@H](Cc1ccccc1)c1nccs1)N(C)C(=O)[C@@H](NC(=O)[C@H](C(C)C)N(C)C)C(C)C | 6 nM (active) |
| CC[C@H](C)[C@@H]([C@@H](CC(=O)N1CCC[C@H]1[C@H](OC)[C@@H](C)C(=O)N[C@@H](Cc1ccccc1)C(=O)O)OC)N(C)C(=O)[C@@H](NC(=O)[C@@H](NC)C(C)C)C(C)C (H-[NMeV]V[Dil][Dolaproine]F-OH) | 3360 nM (active) |
| CN(C)CCOc1ccc2[nH]c(C(=O)N3C[C@@H](CCl)c4c3cc(O)c3ccccc43)cc2c1 | 0.8 nM (active) |
| Cc1nc(Nc2ncc(C(=O)Nc3c(C)cccc3Cl)s2)cc(N2CCN(CCO)CC2)n1 | 4750 nM (active) |
| CC(C)(C)OC(=O)Nc1ccc2[nH]c(C(=O)N3C[C@@H](CCl)c4c3cc(O)c3ccccc43)cc2c1 | 16.9 nM (active) |
| CC[C@]1(O)CC2CN(CCc3c([nH]c4ccccc34)[C@@](C(=O)OC)(c3cc4c(cc3OC)N(C)[C@H]3[C@@](O)(C(=O)OC)[C@H](OC(C)=O)[C@]5(CC)C=CCN6CC[C@]43[C@@H]65)C2)C1 (stereo partly specified) | 300 nM (active) |
| COc1cccc2c1C(=O)c1c(O)c3c(c(O)c1C2=O)C[C@@](O)(C(=O)CO)C[C@@H]3O[C@H]1C[C@H]2[C@H](O[C@@H]3[C@@H](OC)OCCN32)[C@H](C)O1 | 0.2 nM (active) |
| CCN(C(C)=O)[C@H]1CO[C@@H](O[C@H]2[C@H](O[C@H]3C#C/C=C\C#C[C@]4(O)CC(=O)C(NC(=O)OC)=C3/C4=C\CSSSC)O[C@H](C)[C@@H](NO[C@H]3C[C@H](O)[C@H](SC(=O)c4c(C)c(I)c(O[C@@H]5O[C@@H](C)[C@H](O)[C@@H](OC)[C@H]5O)c(OC)c4OC)[C@@H](C)O3)[C@@H]2O)C[C@@H]1OC | 2.7 nM (active) |
| COc1cc2cc(c1Cl)N(C)C(=O)C[C@H](O)[C@]1(C)O[C@H]1[C@H](C)C1C[C@@](O)(NC(=O)O1)[C@H](OC)/C=C/C=C(\C)C2 | 4750 nM (active) |
| COC(=O)c1cc2c3c(cc(O)c2[nH]1)N(C(=O)c1cc2cc(OC)c(OC)c(OC)c2[nH]1)CC3CCl (stereo unspecified) | 3.4 nM (active) |
